Reference: PubChem BioAssay (NCI)
About 83,000 compounds went through this panel and 20% of them were active in at least one assay; those are over-represented in the sample as a whole.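 The test compound was applied at a single concentration to cells in 96-well plates for 48 hours, and percent growth was recorded.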 Unmarked numbers belong to inactive results.

What follows are compounds tested on HS 578T breast (assay: NCI-60 one-dose screen, 48 h (100 = growth as untreated, 0 = no growth, -100 = all killed)). Conditions: 10 µM.
Method: Growth inhibition of the HS 578T human tumor cell line is measured as a screen for anti-cancer activity. Cells are grown in 96 well plates and exposed to the test compound for 48 hours. Compounds are tested at a single concentration, which is 10^-5 M for most compounds. The reported endpoint is percent growth (GI% or GIPRCNT), where numbers from 0 - 100% represent growth inhibition, and numbers from -100% - 0 represent cell death. For example, a value of 40 represents 60% growth inhibition. A value of 0 means no net growth occurred over the course of the experiment. A value of -40 indicates 40% of cells at the beginning of the experiment died by the end of the experiment. A value of -100 means all cells are dead at the end of the experiment.
NCI-60 Human Tumor Cell Lines Screen was performed using the standard one-dose NCI protocol, which is described in more detail at https://dtp.cancer.gov/discovery_development/nci-60/default.htm.
Compounds with GIPRCNT values below 10 were considered active. Activity score was based on GIPRCNT using the following formula: […]
Score is 0 for GIPRCNT values of 100 or above, 50 for GIPRCNT values of 0, and 100 for GIPRCNT values of -100.
O=c1[nH]n(-c2ccccc2)c(=O)cc1Cl gave a growth of 111%.
Work on C=CCCCCCCCCCOC(C)=O yielded a growth of 99.7%.
Compound O=[N+]([O-])c1cccc(C(F)(F)F)c1 has a growth of 103%.
COc1cc(/C=N\Nc2ccccc2)ccc1OC(=O)c1ccccc1 was tested, and the growth was 87.6%.
With COc1nc(N)nc2c1ncn2C1OC(CO)CC1O (stereo not given) the growth was 117%.
C/C(=N/NC(N)=O)c1ccco1 was tested, and the growth was 110%.
For CNC(=S)NC(C)(C)C, the growth was 104%.
Compound COc1cc2nc3cc([N+](=O)[O-])ccc3c(Cl)c2cc1OC has a growth of 112%.
In the case of Oc1ccc2c(c1)OCC1(O)Cc3cc(O)c(O)cc3C21 (stereo not given), the growth is reported as 102%.
Work on COc1cc(C2c3cc4c(cc3C3OC(=O)C2C3CO)OCO4)cc(OC)c1OC (stereo not given) yielded a growth of 33.8%.
CCc1nn(Cc2ccccc2)c2nc(C)c(CCc3ccccc3)c(Cl)c12 showed a growth of 92.2%.
For CC(=O)/C(Cc1ccccc1)=N/O, the growth was 100%.
COCCOC(=O)c1ccc(C(C)C)cc1 gave a growth of 117%.
CC(=O)CC(=O)N(C)C was tested, and the growth was 98.3%.
CC(=Nc1ccccc1)C1=C(O)C(Cc2cccc(F)c2)NC1=O (stereo not given) showed a growth of 45.6%.
Work on O=C(O)CCCC(=O)O yielded a growth of 110%.
O=[N+]([O-])c1ccc(S(=O)(=O)NN=C2CCCCC2)cc1 gave a growth of 141%.
Work on O=C(Nc1cc(-c2ccccc2)[nH]n1)c1ccc(Cl)cc1 yielded a growth of 80.6%.
Cc1ccc(C(=O)c2ccccc2)c(C)c1 was tested, and the growth was 113%.
COc1ccc(OC)c(/C=C2\CCc3ccccc3C2=O)c1 showed a growth of 45.4%.
With CC(C(=O)O)(C1CCCCC1)C1(O)CCCCC1 (stereo not given) the growth was 119%.
For COc1cccc(/C=N/NC(=S)NC2CC3CCC2C3)c1O (stereo not given), the growth was 25.8%.
O=C(O)c1cc([N+](=O)[O-])ccc1Cl gave a growth of 119%.
With CC(=O)Nc1cccc(Cl)c1C the growth was 92.9%.
C#C[C@H]1CCCCCC1O (stereo not given in full) showed a growth of 101%.
For CC(C)=CC(=O)OC(=O)C=C(C)C, the growth was 120%.
O=[N+]([O-])c1ccc(CO)cc1 was tested, and the growth was 98.9%.
For CCC(C)(O)c1ccc(C)cc1 (stereo not given), the growth was 112%.
c1c(-c2cc(C3CC3)[nH]n2)n[nH]c1C1CC1 was tested, and the growth was 101%.
O=C(c1ccc(O)cc1)c1ccc(O)cc1 showed a growth of 107%.
Compound OCc1ccc(-c2ccc(-c3ccc(CO)s3)o2)s1 has a growth of 81.8%.
O=C(O)C(c1ccccc1)C(O)c1ccccc1 (stereo not given) gave a growth of 100%.
Nc1nc(N)c(N=Nc2ccc(C(=O)O)cc2)c(N)n1 gave a growth of 102%.
In the case of Clc1ccc(-c2n[nH]c3c2Cc2ccccc2-3)cc1Cl, the growth is reported as 110%.
COC(=O)Nc1nc2ccc(C(=O)c3cccs3)cc2[nH]1 was tested, and the growth was 20.9%.
Compound CC(=O)OCC1CCCO1 (stereo not given) has a growth of 94.2%.
Compound Cc1ccc(Cl)cc1N1C(=O)CC(Sc2ccccc2N)C1=O (stereo not given) has a growth of 103%.
In the case of O=C1OC(=O)C2C1C1(Cl)C(Cl)=C(Cl)C2(Cl)C2C(=O)OC(=O)C21 (stereo not given), the growth is reported as 113%.
Work on S=C1NCc2cncnc2N1 yielded a growth of 105%.
Compound S=C1CCCCCN1 has a growth of 105%.
